The record followed here is PubChem BioAssay AID743311 (Broad Institute, 2014).

Each structure is given as a SMILES string. Results with a measured potency or affinity are listed apart. Calls of active or inactive are those of the source. No rule for the calls is given here.

A short description of the assay: HepG2 cell cytotoxicity, dose response, cytotoxicity control, plate reader, dry powder, set 6 (AID 743311). As to conditions: series mostly up to 26 µM.

In the case of `CSc1nc2ccccc2n1CCOc1cc(C)ccc1C(C)C`, the molecule was called inactive.
As to `Cc1ccc(OCCn2cnc3ccccc32)c(C(C)C)c1`, the call was inactive.
Then `CS(=O)(=O)c1ccc(OCCn2cnc3ccccc32)cc1`, with “inactive”.
As for `CSc1nc2ccccc2n1CCOc1ccc(C)cc1`, the outcome was inactive.
With `Clc1ccccc1OCCn1cnc2ccccc21`, the call was inactive.
Regarding `Cc1cccc(OCCn2cnc3ccccc32)c1`, the molecule was called inactive.
As for `Fc1ccc2c(c1)[nH]c(=S)n2CCOc1ccccc1`, the result was inactive.
As to `Fc1ccc(OCCn2c(=S)[nH]c3ccccc32)cc1`, the molecule was classed as inactive.
In the case of `COc1ccccc1OCCn1c(SC)nc2ccccc21`, the outcome was inactive.
As for `COc1cccc(OCCn2cnc3ccccc32)c1`, the molecule was classed as inactive.
Then `Cc1ccc(C(C)C)c(OCCn2c(NC#N)nc3ccccc32)c1`, with “inactive”; and `Cc1cccc(OCCn2c(=S)[nH]c3ccc(C(F)(F)F)cc32)c1`, with “inactive”.
For `Clc1ccc(OCCn2cnc3ccccc32)c(Cl)c1`, the molecule was classed as inactive.
As to `CC(C)(C)c1ccc(OCCn2cnc3ccccc32)cc1`, the outcome was inactive.
On to `COCc1nc2ccccc2n1CCOc1ccc(C(C)(C)C)cc1`, for which the result was inactive.
For `Cc1cccc(OCCn2c(=S)[nH]c3ccccc32)c1`, the molecule was called inactive.
Then `Cc1ccc(C(C)C)c(OCCn2c(=O)[nH]c3ccccc32)c1`, with “inactive”; and `Cc1ccc(OCCn2cnc3ccccc32)c(C)c1`, with “inactive”.
In the case of `CC(C)(C)c1ccc(OCCn2c(CO)nc3ccccc32)cc1` it was “inactive”.
In the case of `CCCc1nc2ccccc2n1CCOc1ccccc1` it was “inactive”; in that of `COc1cc(C)ccc1OCCn1cnc2ccccc21`, “inactive”.
